Growth data for 40 molecules are collected here from PubChem BioAssay (NCI).

Where “and” joins values, the source holds several entries; their conditions need not be identical. Identical values can stand only once. This is part of a sample that, as a whole, favours compounds with a hit. Of some 83,000 tested, about 20% had one in any assay.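 Values shown are percent growth following 48 h exposure of cells in 96-well plates to a single concentration of compound; below 10 was considered active.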 Calls of active or inactive are those of the source.

This test has as its system HL-60(TB) leukemia. Description: NCI-60 one-dose screen, 48 h (100 = growth as untreated, 0 = no growth, -100 = all killed). To be noted: 10 µM unless noted.
With `CN(c1cc2ncc(=O)[nH]c2cc1NC(N)=NCc1ccc(Cl)cc1)C1CCCCC1`, the growth was 52.9% (inactive).

`CC(C)CC1NC(=O)C(CC(C)C)N(CO)C1=O` (stereo not given): the growth is 106% (inactive).

For the molecule `CCOc1ccccc1NC(=O)CCl`, the growth is 104% (inactive).

Take `COc1cc(-c2ncn(/C=C\C(=O)OC(C)C)n2)cc(C(F)(F)F)c1`: the growth is 7.55% (active).

Consider `Cc1cccc(NC(=O)N/C(N)=N/c2nc(C)c(C)s2)c1`, for which the growth was 19.5% (inactive).

In the case of `CCOc1cccc(Nc2nc(N)nc3[nH]c4ccc(O)cc4c23)c1`, the growth was 53% (inactive).

As for `CCOC(=O)C1CC(=O)c2cc(OC)c(OC)cc2C1` (stereo not given), the growth is 97.6% (inactive).

Turning to `CCCCN1CCN(c2ccc3nc(-c4ccc5nc(-c6cc(OC)c(OC)c(OC)c6)[nH]c5c4)[nH]c3c2)CC1`, the growth is 85.7% (inactive).

Regarding `COc1cc(-c2nn(-c3ccc(NC(=O)NCCCNC(=O)c4ccccc4)cc3)cc2-c2ccncc2)ccc1Cl`, the growth is -0.104% (active).

Consider `O=C(NC1CCN(Cc2ccccc2)CC1)c1cc2nc(-c3ccc(Cl)s3)cc(C(F)(F)F)n2n1`, for which the growth was 58.6% (inactive).

For `Cn1nccc1Nc1nccc(-c2ccn([C@H](CO)c3ccc(Cl)c(F)c3)c(=O)c2)n1`, the growth was 57.1% (inactive).

`Cn1ccc(Cc2cnc(N)s2)n1`: the growth is 94.2% (inactive).

Regarding `CCCCCCOc1ccc(C2(Cl)c3ccccc3N(C)c3ccccc32)cc1`, the growth was 65.4% (inactive).

In the case of `Cc1cccc(Cc2cnc(NC(=O)c3ccc4nnsc4c3)s2)c1`, the growth is 94.1% (inactive).

With `Nc1cccc(NC(=O)C(=O)Nc2cccc(N)c2)c1`, the growth was 97.5% (inactive).

On to `Cc1cc(O)c2c(c1)C[C@H]1[C@@H]3CC[C@H]4CC(=O)CC[C@]4(C)[C@H]3CC(=O)[C@]21C`, for which the growth is 73.9% (inactive).

With `O=C1CCC(NC(=S)Nc2ccccc2)N1` (stereo not given), the growth is 99.2% (inactive).

As for `Cc1ccc(Nc2nc(N)c3ccccc3n2)cc1Cl`, the growth was 78.2% (inactive).

For the molecule `CC[C@]12C=CCN3CC[C@@]4(c5cc(NC(=O)CCC(=O)O[C@H]6CC[C@H]7[C@@H]8CCC9=CC(=O)CC[C@@H]9[C@H]8CC[C@]67C)c(OC)cc5N(C)[C@H]4[C@@](O)(C(=O)OC)[C@@H]1OC(C)=O)[C@@H]32`, the growth is 62.5% (inactive).

`O=C(NCCc1ccc(O)c(O)c1)C12CC3CC(CC(C3)C1)C2`: the growth is 57% (inactive).

As for `COc1cc2cc(Oc3ccc(NC(=O)Nc4cccc(C(F)(F)F)c4)cc3)c(C)nc2cc1OCCN1CCOCC1`, the growth was 66.9% (inactive).

With `C=C(C)[C@@H]1CC[C@]2(C(=O)N3CCN(C)CC3)CC[C@]3(C)[C@H](CC[C@@H]4[C@@]5(C)CC(=C/c6ccncc6)/C(=N/O)C(C)(C)[C@@H]5CC[C@]43C)[C@@H]12`, the growth is 40.4% (inactive).

Turning to `O=CN1N=C(c2ccc(Cl)cc2)CC1c1cccc(Nc2ccnc3cc(Cl)ccc23)c1` (stereo not given), the growth was -24.6% (active).

`COc1ccc(/C=N\NC(=O)c2cc(-c3ccc(Br)cc3)n(-c3ccc(S(N)(=O)=O)cc3)n2)cc1`: the growth was 33.5% (inactive).

Turning to `O=[N+]([O-])C=C(c1ccccc1)c1ccccc1`, the growth is 60.2% (inactive).

Take `COc1ccc(-c2[nH]nc(N)c2-c2cc(OC)c(OC)c(OC)c2)cc1`: the growth was -34.9% (active).

Turning to `CCn1ccnc1C(=O)/C=C/c1ccc(CC(=O)Nc2ccc(F)cc2)cc1`, the growth is 27.9% (inactive).

In the case of `CCCCCCCCCCCCN1CCCC(C)C1` (stereo not given), the growth is 55.6% (inactive).

Consider `COC(=O)/C=C/c1cc(O)c2oc(-c3ccc(O)c(O)c3)c(C(=O)OC)c2c1`, for which the growth was 6.46% (active).

As for `CCN(CC)C(=S)SC(SC(=S)N(CC)CC)C(=O)c1nnn(-c2ccc([N+](=O)[O-])cc2)c1C`, the growth was 82.4% (inactive).

For `CN1CCN(c2ccc3nc(-c4c(N)c5c(F)cccc5[nH]c4=O)[nH]c3c2)CC1`, the growth was 12.9% (inactive) and 3.6% (active).

With `O=C(Nc1cc(C(F)(F)F)cc(C(F)(F)F)c1)c1cc(Cl)ccc1O`, the growth was -24.6% (active) and -49% (active).

With `CCS/C(Nc1ccccc1)=C(\C#N)C(=O)N/N=C/c1ccc(Cl)cc1Cl`, the growth is -31.4% (active).

`Cc1nc(N)sc1Sc1nc2ccc(Cl)cc2c(=O)n1-c1ccc(Oc2ccccc2)cc1`: the growth is 59.4% (inactive).

As for `COC(=O)c1n[nH]c2ccc3nc(-c4cn[nH]c4C(F)(F)F)c4c(c3c12)CCCC4`, the growth is 70% (inactive).

Turning to `COc1ccc(/C(=N/O)c2cc(F)c(F)c(OC)c2F)cc1O`, the growth was -5.23% (active).

Take `C=C1CCC2C3(C)COC(c4ccc(N(C)C)cc4)OC3CCC2(C)C1C/C=C1/C(=O)OCC1O` (stereo not given): the growth was 15.3% (inactive).

Regarding `C[N+](C)=c1ccc2nc3c(cc(Nc4ccccc4)c4ccccc43)oc-2c1`, the growth is 25.8% (inactive).

On to `O=C1CSC(c2ccccc2Cl)N1c1nnc(Cn2nnc3ccccc32)o1` (stereo not given), for which the growth was 84.4% (inactive).

`O=S(=O)(NCCNc1nccc(-c2c(-c3cccc(F)c3)nc3occn23)n1)c1cccc2ccccc12`: the growth is 51.9% (inactive).
